The source of these data is paper PMC4336329 (PLoS ONE, 2015).

In all, about 310,000 compounds went through this assay and about 14,000 (4.5%) showed an effect of 50% or more. Effects have a minus sign here. The sample as a whole holds a higher share of strong results than the screen did.
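Note: peak tail current of the secondary pulse compared with the same well before compound.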

In this assay the target is human ether-à-go-go-related gene (hERG) potassium channel (human, UniProt Q12809). The assay can be described thus: primary screen, population patch clamp on CHO cells stably expressing hERG; higher = less effect of the substance.
Sequence of human ether-à-go-go-related gene (hERG) potassium channel (Q12809 whole entry, looked up): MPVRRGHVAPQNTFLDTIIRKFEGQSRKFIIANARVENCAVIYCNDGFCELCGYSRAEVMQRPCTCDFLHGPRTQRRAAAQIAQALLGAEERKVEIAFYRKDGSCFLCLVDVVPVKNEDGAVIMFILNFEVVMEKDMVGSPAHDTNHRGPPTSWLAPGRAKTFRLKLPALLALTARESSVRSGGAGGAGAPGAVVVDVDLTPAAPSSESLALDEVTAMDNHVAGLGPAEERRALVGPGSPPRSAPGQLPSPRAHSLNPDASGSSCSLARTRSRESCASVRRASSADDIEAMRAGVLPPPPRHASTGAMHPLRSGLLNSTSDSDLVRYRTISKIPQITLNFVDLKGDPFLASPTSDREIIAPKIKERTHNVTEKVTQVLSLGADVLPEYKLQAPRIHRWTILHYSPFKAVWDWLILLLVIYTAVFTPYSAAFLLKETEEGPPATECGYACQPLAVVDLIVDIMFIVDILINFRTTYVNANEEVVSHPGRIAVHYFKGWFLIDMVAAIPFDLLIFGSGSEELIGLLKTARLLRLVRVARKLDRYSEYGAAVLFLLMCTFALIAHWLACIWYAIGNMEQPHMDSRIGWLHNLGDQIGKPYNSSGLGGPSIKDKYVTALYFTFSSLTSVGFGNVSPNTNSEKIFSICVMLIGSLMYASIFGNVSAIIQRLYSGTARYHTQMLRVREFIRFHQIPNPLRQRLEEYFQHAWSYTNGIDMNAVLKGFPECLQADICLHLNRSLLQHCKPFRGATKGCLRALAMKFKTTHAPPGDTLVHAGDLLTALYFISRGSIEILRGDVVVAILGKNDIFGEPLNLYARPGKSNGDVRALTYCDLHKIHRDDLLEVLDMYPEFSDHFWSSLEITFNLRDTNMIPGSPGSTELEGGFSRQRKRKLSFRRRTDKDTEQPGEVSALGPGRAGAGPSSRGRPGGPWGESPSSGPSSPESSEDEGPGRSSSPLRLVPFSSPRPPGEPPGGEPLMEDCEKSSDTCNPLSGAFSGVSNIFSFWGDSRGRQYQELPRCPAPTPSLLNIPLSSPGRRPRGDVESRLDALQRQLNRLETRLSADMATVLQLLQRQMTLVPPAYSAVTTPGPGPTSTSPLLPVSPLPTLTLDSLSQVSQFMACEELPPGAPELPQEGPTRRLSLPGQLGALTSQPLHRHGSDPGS
With `CCOC(=O)C1CCN(c2c(NCc3ccc(N(C)C)cc3)c(=O)c2=O)CC1`, the “hERG current change (%, negative = inhibition) at 10uM” value amounted to -5.97%.
For `Cc1cccc(C(=O)N2CCN(c3ccc([N+](=O)[O-])c(NCc4ccco4)c3)CC2)c1` the value was -34%; for `O=C(NNC(=O)c1ccccn1)c1cccc([N+](=O)[O-])c1`, 8.7%.
For `CCOC(=O)C1(Cc2cccc(OC)c2)CCN(CC=C(C)C)CC1` the value was -22%.
Regarding `OCC1(CCOc2ccccc2)CCN(Cc2cn[nH]c2-c2ccc(F)cc2)CC1`, the “hERG current change (%, negative = inhibition) at 10uM” value was -71.6%.
For `CC(=O)N1CCN(c2nc3ccc([N+](=O)[O-])cc3s2)CC1` the value was -46.6%.
In the case of `Cc1ccccc1NC(=S)N1CCN(Cc2ccc3c(c2)OCO3)CC1`, the “hERG current change (%, negative = inhibition) at 10uM” value worked out at -10.3%.
As to `O=C(CSc1nnc(-c2cccs2)n1-c1ccccc1)NCC1CCCO1` (centres unmarked), the “hERG current change (%, negative = inhibition) at 10uM” value is recorded as -74.1%.
With `COC(=O)Nc1ccc(S(=O)(=O)NCCCCCC(=O)O)cc1`, the “hERG current change (%, negative = inhibition) at 10uM” value was -1.56%.
For `CCOc1cc(/C=C2\SC(=N)N(c3nonc3N)C2=O)ccc1OCC(N)=O` the value was 7.01%.
On to `COc1ccccc1S(=O)(=O)Cc1ccc(C(=O)N2CCN(c3ccc(C)cc3)C(C)C2)o1` (centres unmarked), for which the “hERG current change (%, negative = inhibition) at 10uM” value is given as -24.6%.
Take `O=C(CCN1C(=O)/C(=C/c2ccc(F)cc2)SC1=S)NCCCn1ccnc1`: the “hERG current change (%, negative = inhibition) at 10uM” value is given as -63.6%.
As for `Cc1ccccc1Cn1c(=N)n(CC(O)c2ccco2)c2ccccc21.Cl` (centres unmarked), the figure is -59.8%; as for `Cc1ccc2c(CC(=O)OC3CCOC3=O)coc2c1` (centres unmarked), 3.85%; as for `Cc1ccc(C)c(Cn2c3ccccc3c3cnn(CC(=O)NCCCN4CCOCC4)c(=O)c32)c1`, -49.7%.
As for `Cl.Fc1ccc2c(c1)nnn2C1CCN(Cc2nnnn2C2CCCCC2)CC1`, the figure is -38.1%; as for `COc1ccc(CC(=O)Nc2cc(Cl)ccc2O)cc1`, -1.45%.
For `COc1ccc2c(c1)c(C(=O)CN1CCN(C)CC1)c(C)n2Cc1ccccc1` the value was -35%; for `CN1CCc2nc(SCC(=O)Nc3ccc(OC(F)(F)F)cc3)c(C#N)c(-c3cccs3)c2C1`, -12.8%; for `CC(=O)Nc1ccc(NC(=O)C2CCCN(c3ncccn3)C2)cc1` (centres unmarked), 2.63%.
As to `CCOC(=O)c1ccc(COC(=O)c2cc3ccccc3oc2=O)o1`, the “hERG current change (%, negative = inhibition) at 10uM” value is listed as -48.6%.
As for `C[C@H]1CN=C(Nc2ccccc2)N1CC1CCCCC1`, the figure is 0.474%; as for `CC(NC(=O)NNC(N)=S)(C(F)(F)F)C(F)(F)F`, 4.68%; as for `COc1ccc(Nc2cc(C)nc3ccc(OC)cc23)cc1`, -52.3%.
Turning to `COc1ccc(C(=O)Nc2cc(-c3nn4c(C)nnc4s3)ccc2C)cc1`, the “hERG current change (%, negative = inhibition) at 10uM” value is -41.8%.
Consider `CC1CCN(S(=O)(=O)c2ccc(NC(=O)CN3CCN(C)CC3)cc2)CC1`, for which the “hERG current change (%, negative = inhibition) at 10uM” value is -16%.
Turning to `Cc1nn2c(NCc3ccccn3)c3c(nc2c1-c1ccccc1)CCC3`, the “hERG current change (%, negative = inhibition) at 10uM” value is -51%.
For `CS(=O)(=O)N(CC(=O)N1CCCCCC1)c1cccc([N+](=O)[O-])c1` the value was -32.7%; for `Fc1cccc(Cc2noc(CN3CCSCC3)n2)c1`, 29.1%.
As for `Cc1ccccc1C(=O)NC1CC2CCCC(C1)N2Cc1ccccc1` (centres unmarked), the figure is -25%; as for `CN(C)c1nc(N)nc(-c2nc3ccccc3s2)n1`, -3.77%.
Regarding `COc1ccc(C2CC(c3cccs3)=NN2C(=O)CSc2nc3ccccc3s2)cc1` (centres unmarked), the “hERG current change (%, negative = inhibition) at 10uM” value turned out to be -6.91%.
For `NC(=O)C1(N2CCCCC2)CCN(CC(=O)Nc2ccccc2-c2ccccc2)CC1` the value was 14.6%; for `COCCNc1nc(N)c([N+](=O)[O-])c(NC2CCCCC2)n1`, 4.56%; for `COc1ccccc1-n1cc(CN2CCN(CC=C(C)C)C(CCO)C2)cn1` (centres unmarked), -13.7%.
Turning to `Cn1nc(C(=O)NCc2ccc(F)cc2)c2c1-c1ccccc1S(=O)(=O)C2`, the “hERG current change (%, negative = inhibition) at 10uM” value is recorded as -44.9%.
As for `Cc1nnc(NC(=O)c2cccc(F)c2)s1`, the figure is 4.08%; as for `Cc1ccc(CNc2ccc3c(c2)nc(C)n3C)cc1`, -21.9%; as for `O=C(Nc1ccc(O)cc1)c1cc2n(n1)C(C(F)(F)F)CC(c1ccco1)N2` (centres unmarked), -5.45%.
As for `Cc1noc(C)c1COC(=O)c1ccc(N(C)C)cc1`, the figure is -9.83%.
For `CCOC(=O)c1cc(C#N)c(C)nc1N(CC)CC` the value was -3.53%; for `O=C(c1ccco1)N1CCN(C(c2ccccc2F)c2nnnn2Cc2cccs2)CC1` (centres unmarked), -51%; for `CCN(CC(=O)NCc1ccc(Cl)cc1)C(=O)c1oc2ccccc2c1C`, -54.5%.
With `COc1ccccc1C(CC(=O)Nc1nccs1)c1ccco1` (centres unmarked), the “hERG current change (%, negative = inhibition) at 10uM” value is on record as 2.68%.
As for `O=C1CCC(C(=O)N(CCO)Cc2ccccc2)CN1CC1CCCCC1` (centres unmarked), the figure is 11.7%; as for `COc1c(C)cc(C(=O)C2CCCN(C(=O)c3cc(C)nc(C)n3)C2)cc1C` (centres unmarked), 7.89%; as for `CCCCCCN=C(CC)c1c(O)n(CCCC)c(=O)[nH]c1=O`, -55.4%.
As to `O=C(O)c1ccc2c(c1)OCCOCCOCCOCCOCCO2`, the “hERG current change (%, negative = inhibition) at 10uM” value is recorded as -64%.
As for `COc1cccc(N(CC(=O)NCCN2CCOCC2)S(=O)(=O)c2ccccc2)c1`, the figure is -4.96%.
As for `COCCNC(=O)CSc1nc2nn(-c3ccccc3)c(=O)c-2c2n1CCCCC2`, the figure is 23.2%.
For `Cc1ccc(-c2[nH]ncc2C(=O)c2ccc(Br)cc2)c(O)c1` the value was -9.43%; for `O=C(c1ccc2c(c1)OCO2)C1CCCN(Cc2ccccn2)C1` (centres unmarked), -30.9%; for `Cn1c(-c2ccccc2)cnc1SCC(=O)N1CCCc2ccccc21`, -27.9%.
Turning to `C/C(=C1\SC(N2CCOCC2)=NC1=O)c1ccc(C)cc1`, the “hERG current change (%, negative = inhibition) at 10uM” value was -10.8%.
For `Cc1c(C(=O)N2CCC(Cc3ccccc3)CC2)cccc1[N+](=O)[O-]` the value was -34.3%; for `CC12CCC(CC1=O)C2(C)C` (centres unmarked), 8.29%.
As for `CCN1CCN(CCOc2ccc(Cl)cc2)CC1.O=C(O)C(=O)O`, the figure is -34.3%; as for `CC1CC(C)CN(CC(=O)NC(c2ccccc2)c2ccccc2)C1.O=C(O)C(=O)O` (centres unmarked), -68.4%.
For `Oc1ccc(O)c(/C(=N/Nc2ccccc2)c2ccccc2)c1` the value was 11%; for `C=CCn1c(CNC(=O)c2cccs2)n[nH]c1=S`, 15.5%; for `Cc1ccc(C(=O)O/N=C(\N)Cc2ccc([N+](=O)[O-])cc2)c(Cl)c1`, -46.3%.
In the case of `CC(C)C[C@H](NC(=O)C1CC(=O)N(c2ccc3c(c2)OCO3)C1)C(=O)NC1CCCCC1` (some centres unmarked), the “hERG current change (%, negative = inhibition) at 10uM” value was 22.4%.
As for `O=C(COc1ncnc2cc([N+](=O)[O-])ccc12)NC1CCCCC1`, the figure is -2.76%; as for `O=C(Nc1nccs1)c1ccc(COc2ccccc2Br)o1`, -6.85%; as for `O=C(CN1CCN(S(=O)(=O)c2ccc(F)cc2)CC1)Nc1ccc2c(c1)OCCO2`, -10.9%.
As for `COc1cc(C(=O)OCCN2CCCCC2)ccc1O.Cl`, the figure is 3.87%.
As for `O=C(c1ccncc1)N1CCN(S(=O)(=O)c2cccc(F)c2)CC1`, the figure is 7.6%; as for `CCOc1cc(C2C(C(=O)OC)=CN(C3CCCC3)C=C2C(=O)OC)cc(Br)c1O`, -1.51%.
Regarding `Cc1ccc(-c2c[n+](CC(=O)Nc3cc(=O)n(C)c(=O)n3C)c3n2CCC3)cc1.[Cl-]`, the “hERG current change (%, negative = inhibition) at 10uM” value is listed as -0.179%.
For `Cc1sc2nc(CN3CCOCC3)nc(N3CCC(C(N)=O)CC3)c2c1C` the value was 5.73%; for `Cc1ccc(SCC(=O)Nc2ccc(N3CCN(C)CC3)c(F)c2)cc1`, -64.4%; for `COCCN(C(=O)/C=C/c1ccccc1)c1nnc(-c2cccnc2)s1`, -9.61%.
For `CCCCn1c(NC(=O)c2ccc(Br)o2)c(S(=O)(=O)c2ccccc2)c2nc3ccccc3nc21` the value was -0.885%.
As for `OCCOc1cccc(CN2CCC(CO)(CCOc3ccccc3)CC2)c1`, the figure is -51.3%; as for `OCCN1CCN(c2nc(-c3ccccc3O)nc3ccccc23)CC1`, -25.1%.
In the case of `CCCn1c(SCC(=O)Nc2ccc(C(=O)Nc3ccccc3OC)cc2)n[nH]c1=O`, the “hERG current change (%, negative = inhibition) at 10uM” value is given as 11.9%.
For `Cn1c(=O)c2c(ncn2CC(=O)N2CCN(c3ccccc3)CC2)n(C)c1=O` the value was 0.318%; for `CCN(CC)CCOC(=O)c1ccc(NC(=O)/C=C/c2cccs2)cc1.Cl`, -76.3%; for `Cc1cc(C)n(-c2nc3c(c(=O)[nH]c(=O)n3C)n2CC(O)COc2ccc(Cl)cc2Cl)n1` (centres unmarked), -3.56%.
As for `CCOc1cccc2sc(N(CCCN(C)C)C(=O)Cc3ccccc3)nc12.Cl`, the figure is -80.2%; as for `COc1ccc(-n2nc(C(=O)NCC(=O)NCc3ccc(F)cc3)c3ccccc3c2=O)cc1`, -12.1%; as for `O=C(c1ccc(Br)cc1)N1CCN(S(=O)(=O)c2ccccc2)CC1`, -38.5%.
As for `Cc1cc(=O)oc2cc(OCC(=O)N3CCN(C(=O)C4COc5ccccc5O4)CC3)c(Cl)cc12` (centres unmarked), the figure is -48%.
